From PubChem BioAssay
Only some compounds are listed: those with a hit (about 19% of all), similar ones and a draw of the others.
DT40 TDP1 CPT – qHTS for Inhibitors of human tyrosyl-DNA phosphodiesterase 1 (TDP1): qHTS in cells in presence of CPT. chicken DT40 Tdp1-/-;hTDP1 cells + 20 nM CPT, ATP luminescence, 48 h. Potency, µM (doses to about 46.2 µM), most hits filed as inhibitors. hit rate 12% among 420,000. AID 686979, 2013; also: nearly all actives have a fitted effect of over 55% in size
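Chicken DT40 Tdp1-/- cells stably complemented with human TDP1 were seeded at 400 cells/well in medium containing 20 nM camptothecin, exposed to pin-transferred compounds, and grown at 37 °C for at least 48 hr. Viability was read as ATP luminescence.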
TDP1 inh – qHTS Assay for Inhibitors of Tyrosyl-DNA Phosphodiesterase (TDP1); Tyrosyl-DNA phosphodiesterase 1 (Homo sapiens), Q9NUW8; recombinant TDP1, AlphaScreen DNA substrate cleavage; Potency, µM (titrated, usually from 130 µM), most hits filed as inhibitors; hit rate 0.28% among 350,000; AID 485290, 2010; also: nearly all actives have a fitted effect of over 40% in size
Target sequence (Q9NUW8 whole entry, looked up): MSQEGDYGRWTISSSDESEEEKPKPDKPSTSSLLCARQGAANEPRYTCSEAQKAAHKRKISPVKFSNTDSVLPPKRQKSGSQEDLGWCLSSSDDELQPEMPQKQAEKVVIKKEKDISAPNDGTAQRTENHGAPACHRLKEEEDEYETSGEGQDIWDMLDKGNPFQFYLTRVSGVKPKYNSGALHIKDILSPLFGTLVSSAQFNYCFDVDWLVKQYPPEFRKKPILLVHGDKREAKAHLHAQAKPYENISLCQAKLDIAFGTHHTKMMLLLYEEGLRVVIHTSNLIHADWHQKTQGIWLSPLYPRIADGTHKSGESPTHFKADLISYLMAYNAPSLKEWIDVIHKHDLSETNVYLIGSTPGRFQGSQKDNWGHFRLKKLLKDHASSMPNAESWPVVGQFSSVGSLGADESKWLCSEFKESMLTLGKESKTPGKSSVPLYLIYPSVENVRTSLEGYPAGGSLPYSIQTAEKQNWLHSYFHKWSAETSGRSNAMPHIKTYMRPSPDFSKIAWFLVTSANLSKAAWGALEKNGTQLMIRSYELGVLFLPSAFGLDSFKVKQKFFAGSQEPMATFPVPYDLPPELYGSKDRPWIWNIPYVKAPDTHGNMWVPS
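Enzyme-compound mixtures sat 15 min at room temperature, followed by a 5 min reaction with 15 nM final substrate and 10 min with AlphaScreen beads. Recombinant human Tdp1 was used at 1 nM final.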
TGFb inhibitor – qHTS for Inhibitors of TGF-b | Potency, µM (titrated, usually from 46.1 µM), hits mostly inhibitors | HepG2 CAGA-GFP TGF-b/SMAD3 reporter, GFP fluorescence, 18 h; TGF-beta stimulated, 500 pg/mL final | AID 588855, 2011 | hit rate 1.2% among 410,000; also: nearly all actives have a fitted effect of over 65% in size
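Smad-responsive CAGA-GFP expression was quantified in HEPG2 cells exposed to compounds and 500 pg/mL final TGF-beta for 18 h at 37 degrees C; unstimulated wells defined full inhibition.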
HepG2 viability – qHTS for Inhibitors of TGF-b: Cytotox Counterscreen; HepG2 CAGA-GFP viability, ATP luminescence, 18 h; Potency, µM (titrated, usually from 46.1 µM), most hits filed as cytotoxic; hit rate 0.76% among 410,000; AID 588856, 2011
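HepG2 CAGA-GFP cells (1000/well, DMEM with 1% FBS) received compound, then TGF-beta at 500 pg/mL final, and were incubated 18 hours at 37 degrees C. Viability was read by CellTiter-Glo luminescence. Media-only wells were set as complete cell-killing and DMSO as no toxicity.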
DT40 TDP1 no CPT – qHTS for Inhibitors of human tyrosyl-DNA phosphodiesterase 1 (TDP1): qHTS in cells in absence of CPT | Potency, µM (highest dose often 46.2 µM), usual class: inhibitors | hit rate 15% among 420,000 | DT40 Tdp1-/- hTDP1 cells, no CPT, ATP luminescence, 48 h; also: nearly all actives have a fitted effect of over 55% in size
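Chicken DT40 Tdp1-/- cells complemented with human TDP1, screened without camptothecin (DMSO vehicle only), 400 cells/well. Compounds pin-transferred, cells incubated at 37 °C for at least 48 hr. Growth read as ATP-dependent luminescence (CellTiter-Glo, 30 min at RT).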
IL1B secr inh – qHTS for Inhibitors of Inflammasome Signaling: IL-1-beta AlphaLISA Primary Screen; THP-1 LPS/ATP IL-1B secretion, AlphaLISA, 16 h; stronger effect = lower value; activity change, % at 57.5 µM; hit rate 4.7% among 360,000; in the data active = activity change below about -50%; inconclusive = mostly about -30% to -49%
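THP-1 cells pretreated 1 hr with compounds (up to 57.5 uM final), then stimulated with LPS (250 ng/mL final) plus ATP (1.25 mM final); secreted IL-1B measured by AlphaLISA after 16 hr, decreased signal indicating inhibition.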
Large screens that a line does not name were inactive. Unless noted, calls follow the shape of the dose curve; as a rule, active = well fitted curve in the direction sought with a large enough effect; inconclusive = small, poorly fitted or top-dose-only effect, or another doubt; inactive = no such curve, though single readings can be large; an effect the other way counts as inactive or inconclusive.

Cc1nc(-c2ccc(NC(=O)C3CC3)cc2)cs1	DT40 TDP1 CPT 23µM, DT40 TDP1 no CPT 18µM
CN(C(=O)c1cccc(NC(=O)Cc2ccc(NC(=O)C3CCCN(S(=O)(=O)c4cccc([N+](=O)[O-])c4)C3)cc2)c1)C1CCCC1 (configuration not stated)	TGFb inhibitor inconclusive, DT40 TDP1 no CPT inconclusive (no result: TDP1 inh)
CCOc1ccc(NS(=O)(=O)c2ccc(C(=O)NCCCN3CCCC3=O)cc2)cc1	DT40 TDP1 CPT inconclusive, DT40 TDP1 no CPT 18µM
O=C1C(=Cc2ccncc2)CCCc2ccccc21	DT40 TDP1 CPT 23µM, DT40 TDP1 no CPT 21µM, IL1B secr inh inconclusive (no result: TDP1 inh)
Cc1ccc(NC(=O)Cn2c(=O)n(CCc3ccccc3)c(=O)c3sc4ccccc4c32)cc1C	none (no result: IL1B secr inh)
CCNC(=O)N(CC)C[C@H]1N[C@@](Cc2ccccc2)(C(=O)OC)[C@H]2C(=O)N(Cc3ccccc3)C(=O)[C@@H]12	none
Cc1ccc2nc(NC(=O)CS(=O)(=O)Cc3ccccc3)sc2c1	none (no result: TDP1 inh)
COc1cc(OC)c(-c2nn3c(-c4ccco4)nnc3s2)cc1OC	DT40 TDP1 CPT inconclusive, DT40 TDP1 no CPT 15µM
Cc1ccc(S(=O)(=O)N(C)C[C@H]2Oc3ccc(NC(=O)Nc4c(C)noc4C)cc3CC(=O)N([C@@H](C)CO)C[C@@H]2C)cc1	none
COc1ccc(NC(=O)CN(C)S(=O)(=O)c2ccc3nc(C)sc3c2)cc1	none (no result: IL1B secr inh)
CCOC(=O)Cn1nnc2c(sc3nc4c(c(-c5ccccc5)c32)CCC4)c1=O	DT40 TDP1 CPT 21µM, DT40 TDP1 no CPT 16µM
CCOC(=O)C1=CN(Cc2cccc(-c3ccc(Cl)nc3)c2)S(=O)(=O)N(C)C1C (configuration not stated)	DT40 TDP1 CPT 23µM, DT40 TDP1 no CPT 21µM, IL1B secr inh inconclusive
Cc1c(C(=O)N/N=C/c2ccc(O)c(Br)c2)sc(N)c1C#N	DT40 TDP1 CPT inconclusive, TGFb inhibitor inconclusive, DT40 TDP1 no CPT inconclusive, IL1B secr inh -96
CN(C)S(=O)(=O)c1ccc(NC(=O)CN2CCN(c3ccccn3)CC2)cc1	DT40 TDP1 CPT inconclusive (no result: TDP1 inh)
CC(C)(C)C(=O)NC1(C(F)(F)F)C(=O)Nc2c1c(=O)[nH]c(=O)n2-c1ccccc1 (configuration not stated)	none (no result: IL1B secr inh)
S=C(Nc1ccccc1)Nc1nc2ccccc2n1CCOc1ccc(Cl)cc1	DT40 TDP1 CPT 21µM, TGFb inhibitor 14µM, DT40 TDP1 no CPT 16µM, IL1B secr inh -88
CCCS(=O)(=O)Nc1cc(-c2cn3cccc(C)c3n2)ccc1C	DT40 TDP1 CPT inconclusive, DT40 TDP1 no CPT 18µM (no result: IL1B secr inh)
CCCCCn1c(SCC#N)nc2cc(C(=O)NCC3CCCO3)ccc2c1=O (configuration not stated)	DT40 TDP1 CPT inconclusive, DT40 TDP1 no CPT 23µM
Cc1cccc(Cn2c(=O)n(CCCC(=O)NCc3ccco3)c(=O)c3ccccc32)c1	DT40 TDP1 CPT 9.2µM, DT40 TDP1 no CPT 21µM, IL1B secr inh inconclusive
O=C(NCc1cccnc1)c1nn(-c2ccc(Cl)cc2)nc1CO	DT40 TDP1 no CPT inconclusive (no result: IL1B secr inh)
CCc1nn2c(=O)cc(COC(=O)C(CC)c3ccccc3)nc2s1 (configuration not stated)	DT40 TDP1 CPT inconclusive (no result: IL1B secr inh)
CCOC(=O)CSc1nc2ccc(NC(=O)c3ccccc3F)cc2s1	none (no result: IL1B secr inh)
CC(C)(C)OC(=O)N1CCC(c2c(C(=O)NCCc3ccsc3)cnn2-c2ccccc2Cl)CC1	DT40 TDP1 CPT inconclusive, DT40 TDP1 no CPT inconclusive (no result: IL1B secr inh)
CCN1c2ccccc2S(=O)(=O)c2ccccc21	none (no result: TDP1 inh)
Cc1csc(NC(=O)C2CCN(S(=O)(=O)c3cccs3)CC2)n1	DT40 TDP1 CPT inconclusive, TGFb inhibitor inconclusive
CS(=O)(=O)C1=NSC2=NC(=O)/C(=C\c3cccn3-c3ccc(Cl)cc3)C(=N)N21	TDP1 inh 79µM
O=C(COc1ccc(F)cc1)Nc1ccc2nc(SCC(=O)N3CCOCC3)sc2c1	DT40 TDP1 CPT 10.3µM, DT40 TDP1 no CPT 11.6µM (no result: IL1B secr inh)
Cc1ccc(CS(=O)(=O)c2ncc(Cl)c(C(=O)Nc3nc4ccc(C)cc4s3)n2)cc1	DT40 TDP1 CPT 2.9µM, DT40 TDP1 no CPT 3.7µM (no result: IL1B secr inh)
Nc1nc(Nc2ccccc2F)sc1C(=O)c1ccccc1	DT40 TDP1 CPT 12µM, TGFb inhibitor inconclusive, DT40 TDP1 no CPT inconclusive (no result: TDP1 inh)
CC1CCN(C(c2ccccc2)c2sc3nc(-c4ccco4)nn3c2O)CC1 (configuration not stated)	DT40 TDP1 CPT inconclusive, DT40 TDP1 no CPT inconclusive (no result: IL1B secr inh)
CCCN(C(=O)Cn1c(=O)oc2cc(Cl)ccc21)c1ccc(C(C)C)cc1	DT40 TDP1 CPT 20.6µM, DT40 TDP1 no CPT inconclusive (no result: IL1B secr inh)
CCSc1nc2sc3c(c2c(=O)n1CC)CC(C)(C)OC3	DT40 TDP1 CPT inconclusive, DT40 TDP1 no CPT inconclusive
COc1cc(NC(=O)CN2CCC(Cc3ccccc3)CC2)c(C)cc1[N+](=O)[O-]	DT40 TDP1 CPT 7.3µM, DT40 TDP1 no CPT 8.2µM
CCOC(=O)/C=C1\CN(Cc2ccc(OC)cc2)S(=O)(=O)c2ccc(C(F)(F)F)cc21	DT40 TDP1 CPT 13µM, TGFb inhibitor inconclusive, DT40 TDP1 no CPT 11µM (no result: TDP1 inh, IL1B secr inh)
COc1ccc(CNC(=O)C2CCN(S(=O)(=O)c3cccnc3)CC2)cc1	none
COc1ccccc1NC(=O)c1c(NC(=O)Cc2ccccc2)sc2c1CCC(C(C)(C)C)C2 (configuration not stated)	none (no result: TDP1 inh, IL1B secr inh)
CCCCNC(=O)CCn1c(=O)c2cccn2c2ccc(F)cc21	DT40 TDP1 CPT inconclusive, DT40 TDP1 no CPT inconclusive
Nc1nc(CN2CCOCC2)cs1	DT40 TDP1 CPT inconclusive, DT40 TDP1 no CPT 29µM
Cn1cc([C@]2(O)C(=O)Nc3cccc(Cl)c32)c2ccccc21	DT40 TDP1 CPT inconclusive, DT40 TDP1 no CPT inconclusive (no result: TDP1 inh, TGFb inhibitor, HepG2 viability)
CNC(=O)c1nnsc1S(=O)c1ccc(Cl)cc1 (configuration not stated)	DT40 TDP1 CPT 0.41µM, TGFb inhibitor inconclusive, DT40 TDP1 no CPT 0.65µM, IL1B secr inh -105
Cc1cc(OCC(=O)Nc2cc(-c3nc4ccccc4[nH]3)ccc2C)ccc1Cl	DT40 TDP1 CPT 15µM, HepG2 viability 11µM, DT40 TDP1 no CPT 7.3µM (no result: TGFb inhibitor, IL1B secr inh)
O=C(NCCCN1CCOCC1)c1ccc(S(=O)(=O)Nc2cccc(C(F)(F)F)c2)cc1	DT40 TDP1 no CPT inconclusive
